These results are taken from the supplement of paper PMC7411640.

Counter-ions that a name gives are not always drawn.

This test relates to MDA-MB-468. In words: phospho-S6 immunofluorescence (DAPI-normalised), per-plate z-score; higher = higher phospho-S6 signal (less pathway suppression). The conditions noted are these: 24 h. As to the method:
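GPCR-targeted compound library (MedChemExpress HY-L006) tested on MDA-MB-468 PTEN-null TNBC cells in 384-well plates at 0.1, 1 or 10 uM, combined with vehicle, GDC0941 450 nM or lapatinib 1 uM, for 24 h. Phospho-S6 (S240/244) immunofluorescence normalised to DAPI and expressed as a per-plate z-score; values are the mean of biological triplicates.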

As to `Cc1cc(O[C@@H](CCC(F)(F)F)c2ccc(C(=O)NCCC(=O)O)cc2)cc(C)c1-c1ccc(C(C)(C)C)cc1` [Adomeglivant] (compound 10 µM), the “phospho-S6 immunofluorescence (z-score)” value is -4.72 (co-treatment: GDC0941 450 nM), -7.2 (co-treatment: lapatinib 1 uM) and -6.79 (co-treatment: vehicle).
As to `CCCCC[C@H](O)/C=C/[C@@H]1[C@@H](C/C=C\CCCC(=O)O)[C@@H](O)C[C@H]1O` [Dinoprost (tromethamine salt)] (compound 10 µM), the “phospho-S6 immunofluorescence (z-score)” value runs as follows: (co-treatment: GDC0941 450 nM) -0.07; (co-treatment: lapatinib 1 uM) -0.14; (co-treatment: vehicle) 0.98.
For `c1cc(CN2CCCNCCNCCCNCC2)ccc1CN1CCCNCCNCCCNCC1` [Plerixafor (octahydrochloride)] (compound 10 µM), the “phospho-S6 immunofluorescence (z-score)” value is -0.24 (co-treatment: GDC0941 450 nM), 0.37 (co-treatment: lapatinib 1 uM) and -0.74 (co-treatment: vehicle).
Take `N#Cc1ccc2[nH]cc(CCCCN3CCN(c4ccc5oc(C(N)=O)cc5c4)CC3)c2c1` [Vilazodone] (compound 10 µM): the “phospho-S6 immunofluorescence (z-score)” value (co-treatment: GDC0941 450 nM) was found to be 0.37, the “phospho-S6 immunofluorescence (z-score)” value (co-treatment: lapatinib 1 uM) came to 0.11 and the “phospho-S6 immunofluorescence (z-score)” value (co-treatment: vehicle) amounted to 1.24.
Taken in the same sequence, the figures for `CN1CCN2c3c(cccc31)[C@@H]1CN(CCCC(=O)c3ccc(F)cc3)CC[C@@H]12` [lumateperone (Tosylate)] (compound 10 µM) were -3.44, -3.22 and -5.62.
Turning to `O=C1CCC(c2ccccc2)(C2CCN(Cc3ccccc3)CC2)C(=O)N1` (configuration not stated) [Benzetimide (hydrochloride)] (compound 10 µM), the “phospho-S6 immunofluorescence (z-score)” value (co-treatment: GDC0941 450 nM) was determined as 0.5, the “phospho-S6 immunofluorescence (z-score)” value (co-treatment: lapatinib 1 uM) is -0.15 and the “phospho-S6 immunofluorescence (z-score)” value (co-treatment: vehicle) is 0.11.
As to `CC(C)(O)c1ccccc1CC[C@@H](SCC1(CC(=O)O)CC1)c1cccc(/C=C/c2ccc3ccc(Cl)cc3n2)c1` [Montelukast (sodium)] (compound 10 µM), the “phospho-S6 immunofluorescence (z-score)” value (co-treatment: GDC0941 450 nM) was 0.45, the “phospho-S6 immunofluorescence (z-score)” value (co-treatment: lapatinib 1 uM) was determined as 0.97 and the “phospho-S6 immunofluorescence (z-score)” value (co-treatment: vehicle) was 1.39.
Take `CNS(=O)(=O)CCc1ccc2[nH]cc(C3CCN(C)CC3)c2c1` [Naratriptan (hydrochloride)] (compound 10 µM): the “phospho-S6 immunofluorescence (z-score)” value (co-treatment: GDC0941 450 nM) is -0.23, the “phospho-S6 immunofluorescence (z-score)” value (co-treatment: lapatinib 1 uM) worked out at 0.4 and the “phospho-S6 immunofluorescence (z-score)” value (co-treatment: vehicle) was found to be 0.18.
Taken in the same sequence, the figures for `NCCc1ccc(O)c(O)c1` [Dopamine (hydrochloride)] (compound 10 µM) were 0.84, 0.53 and 0.15.
Regarding `C[C@H]1C[C@H]2[C@@H]3CCC4=CC(=O)C=C[C@]4(C)[C@H]3C(=O)C[C@]2(C)[C@@]1(O)C(=O)CO` [Meprednisone] (compound 10 µM), the “phospho-S6 immunofluorescence (z-score)” value reads like this: (co-treatment: GDC0941 450 nM) 0.11; (co-treatment: lapatinib 1 uM) -0.5; (co-treatment: vehicle) -0.52.
Regarding `O=C1CCc2ccc(OCCCCN3CCN(c4cccc(Cl)c4Cl)CC3)cc2N1` [Aripiprazole] (compound 10 µM), the “phospho-S6 immunofluorescence (z-score)” value is -3.14 (co-treatment: GDC0941 450 nM), -5.16 (co-treatment: lapatinib 1 uM) and -3.2 (co-treatment: vehicle).
Turning to `CCCCCN(CCCOC)C(=O)C(CCC(=O)O)NC(=O)c1ccc(Cl)c(Cl)c1` (configuration not stated) [Loxiglumide] (compound 10 µM), the “phospho-S6 immunofluorescence (z-score)” value worked out at 0.5 (co-treatment: GDC0941 450 nM), 0.64 (co-treatment: lapatinib 1 uM) and 0.51 (co-treatment: vehicle).
Taken in the same sequence, the figures for `Cc1ccc2c(c1CCC(=O)O)CC[C@@H](NS(=O)(=O)c1ccc(Cl)cc1)C2` [Terutroban] (compound 10 µM) were -0.9, 0.55 and -0.1.
With `O=C(c1ccc(F)cc1)C1CCN(CCn2c(=O)[nH]c3ccccc3c2=O)CC1` [Ketanserin (tartrate)] (compound 10 µM), the “phospho-S6 immunofluorescence (z-score)” value is, setting by setting: (co-treatment: GDC0941 450 nM) 0.46; (co-treatment: lapatinib 1 uM) -0.54; (co-treatment: vehicle) 0.68.
Turning to `CCCCOc1ccc(C(=O)Nc2ccc(F)cc2F)cc1` (compound 10 µM), the “phospho-S6 immunofluorescence (z-score)” value (co-treatment: GDC0941 450 nM) was -0.51, the “phospho-S6 immunofluorescence (z-score)” value (co-treatment: lapatinib 1 uM) was -1.06 and the “phospho-S6 immunofluorescence (z-score)” value (co-treatment: vehicle) is 0.89.
Consider `CC(C)OC(=O)CCC/C=C\C[C@@H]1[C@@H](CC[C@@H](O)CCc2ccccc2)[C@H](O)C[C@@H]1O` [Latanoprost] (compound 10 µM), for which the “phospho-S6 immunofluorescence (z-score)” value was 0.61 (co-treatment: GDC0941 450 nM), -0.08 (co-treatment: lapatinib 1 uM) and -0.18 (co-treatment: vehicle).
Take `CN1[C@@H]2CC[C@H]1C[C@@H](OC(c1ccccc1)c1ccccc1)C2` [Benztropine (mesylate)] (compound 10 µM): the “phospho-S6 immunofluorescence (z-score)” value was 1.67 (co-treatment: GDC0941 450 nM), -1.69 (co-treatment: lapatinib 1 uM) and 0.29 (co-treatment: vehicle).
Take `Cc1cc(C(C)(C)C)c(O)c(C)c1CC1=NCCN1` [Oxymetazoline (hydrochloride)] (compound 10 µM): the “phospho-S6 immunofluorescence (z-score)” value is 0.28 (co-treatment: GDC0941 450 nM), -0.17 (co-treatment: lapatinib 1 uM) and -0.03 (co-treatment: vehicle).
Take `C=C[C@@]1(C)CC(=O)[C@]2(O)[C@@]3(C)[C@@H](O)CCC(C)(C)[C@@H]3[C@H](O)[C@H](OC(C)=O)[C@@]2(C)O1` [Forskolin] (compound 10 µM): the “phospho-S6 immunofluorescence (z-score)” value (co-treatment: GDC0941 450 nM) is 1.82, the “phospho-S6 immunofluorescence (z-score)” value (co-treatment: lapatinib 1 uM) was 2.65 and the “phospho-S6 immunofluorescence (z-score)” value (co-treatment: vehicle) is 0.23.
Taken in the same sequence, the figures for `c1ccc2c(c1)CCCC2C1=NCCN1` (configuration not stated) [Tetrahydrozoline (hydrochloride)] (compound 10 µM) were 0.32, 0.87 and 0.75.
With `CCCC(=O)OC(CNC(C)(C)C)COc1nsnc1N1CCOCC1` (racemic) [(RS)-Butyryltimolol] (compound 10 µM), the “phospho-S6 immunofluorescence (z-score)” value is 0.09 (co-treatment: GDC0941 450 nM), -0.58 (co-treatment: lapatinib 1 uM) and -0.47 (co-treatment: vehicle).
For `CCN1CCCC1CNC(=O)c1cc(S(=O)(=O)CC)c(N)cc1OC` (configuration not stated) [Amisulpride] (compound 10 µM), the “phospho-S6 immunofluorescence (z-score)” value came out at 0.37 (co-treatment: GDC0941 450 nM), 0.58 (co-treatment: lapatinib 1 uM) and 0.83 (co-treatment: vehicle).
Take `CC[C@H](NC(=O)c1c(C)c(-c2ccccc2)nc2ccccc12)c1ccccc1` (compound 10 µM): the “phospho-S6 immunofluorescence (z-score)” value is -4.55 (co-treatment: GDC0941 450 nM), -3.25 (co-treatment: lapatinib 1 uM) and -1.64 (co-treatment: vehicle).
For the molecule `CCCN[C@H]1CCc2nc(N)sc2C1` [Pramipexole (dihydrochloride)] (compound 10 µM), the “phospho-S6 immunofluorescence (z-score)” value (co-treatment: GDC0941 450 nM) is 0.87, the “phospho-S6 immunofluorescence (z-score)” value (co-treatment: lapatinib 1 uM) was 0.31 and the “phospho-S6 immunofluorescence (z-score)” value (co-treatment: vehicle) stood at 0.17.
